We go through 27 compounds from PubChem BioAssay (NCATS).

Inconclusive results are not listed. Activity calls are given as the source filed them. The call rests on the fitted dose curve; in most records, active means well fitted cell-killing curve with a large enough effect; inconclusive means small, poorly fitted or top-dose-only effect, or effect the other way; inactive means no such curve, though single readings can be large or run the other way.
Potency means the concentration at half of the fitted maximal effect.

A short description of one experiment: Quantitative High-Throughput drug screen in 47 multiple myeloma cell lines against the NCATS MIPE library collection: VP6_DJ cell viability assay (AID 1919867). Further: nearly all actives have a fitted effect of over 40% in size.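 On viability (% of DMSO): 100% = DMSO-only wells and 0% = wells with media alone.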 To be noted: ATP luminescence, 48 h; series mostly up to 45.8 µM; viability (% of DMSO): at the top concentration. In short, it runs like this: (§1)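 Inhibition of viability over 48 h was scored by ATP content (CellTiter-Glo) in 500-cell wells. Zero and full viability were defined by media-only and DMSO-only wells.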
On to `CC(C)n1nc(-c2ccc3oc(N)nc3c2)c2c(N)ncnc21`, for which the Potency is 0.001 µM (active). Consider `CNC(=O)c1ccccc1Sc1ccc2c(C=Cc3ccccn3)n[nH]c2c1`, for which the Potency was 14.8 µM (active).

`CC(C)C(=O)Nc1ncc(-c2cc(C(F)F)nn2-c2c(Cl)cccc2Cl)s1`: the Potency was 18.7 µM (active). On to `Cc1nnc(C(C)C)n1C1C[C@H]2CC[C@@H](C1)N2CC[C@H](NC(=O)C1CCC(F)(F)CC1)c1ccccc1` (some centres undefined), for which the Potency was 23.5 µM (active). Still for that read-out and setting: the value for `CCOC(=O)C1=C(N)Oc2ccc(Br)cc2C1C(C#N)C(=O)OCC` (centres undefined) was 16.6 µM (active). Turning to `O=C(O)[C@H]1O[C@H](Oc2cc3oc(-c4ccccc4)cc(=O)c3c(O)c2O)[C@H](O)[C@@H](O)[C@H]1O`, the “viability (% of DMSO)” value was 146% (inactive). Regarding `CC(C)=CC[C@@H](O)C1=CC(=O)c2c(O)ccc(O)c2C1=O`, the Potency was 0.833 µM (active). Take `CC(C)C(C)C=CC(C)C1CCC2C3=CC=C4CC(O)CCC4(C)C3CCC21C` (centres undefined): the “viability (% of DMSO)” value was 148% (inactive). As to `CO[C@H]1C=CC=C(C)C(=O)NC2=CC(=O)C(NCCN(C)C)=C(C[C@@H](C)C[C@H](OC)[C@@H](O)[C@@H](C)C=C(C)[C@@H]1OC(N)=O)C2=O`, the Potency was 0.0093 µM (active). On to `CO[C@H]1C=CO[C@@]2(C)Oc3c(C)c(O)c4c(O)c(c5c(c4c3C2=O)NC2(CCN(CC(C)C)CC2)N=5)=NC(=O)C(C)=CC=C[C@H](C)[C@H](O)[C@@H](C)[C@@H](O)[C@@H](C)[C@H](OC(C)=O)[C@H]1C`, for which the Potency was 16.6 µM (active).

With `CC=CC(=O)N(CC)c1ccccc1C`, the Potency is 29.6 µM (active). For `COc1cc2ncnc(Nc3ccc(F)c(Cl)c3)c2cc1OCCCN1CCOCC1`, the Potency was 6.79 µM (active). With `O=c1cc(-c2cccc3c2Sc2ccccc2S3)oc(N2CCOCC2)c1`, the Potency is 14.8 µM (active). Still for that read-out and setting: the value for `Cc1c(O)cccc1C(=O)N[C@@H](CSc1ccccc1)[C@H](O)CN1C[C@H]2CCCC[C@@H]2C[C@@H]1C(=O)NC(C)(C)C` was 18.7 µM (active). `O=C(CCCCCCC(=O)Nc1ccccc1)NO`: the Potency was 0.833 µM (active).

Regarding `Clc1ccc(C(c2ccc(Cl)cc2)n2cc[n+](CC(OCc3ccc(Cl)cc3Cl)c3ccc(Cl)cc3Cl)c2)cc1` (centres undefined), the Potency was 8.33 µM (active).

`O=C1C(Cl)=C(NCCN2CCOCC2)C(=O)c2ncccc21`: the Potency was 7.43 µM (active). Same read-out and setting: next, `CC(=O)Nc1ccc([C@H](C)C(=O)Nc2ncc(C(C)C)s2)cc1`: 1.66 µM (active); `Oc1ccc(C2CCN(c3ccnc4ccccc34)CC2)cc1O`: 14.8 µM (active). With `O=C1c2c(O)cc(O)cc2O[C@H](c2cc(O)c(O)c(O)c2)[C@H]1O`, the “viability (% of DMSO)” value is 151% (inactive). On to `c1cc(-c2sc(-c3ccncc3)c(-c3ccncc3)c2-c2ccncc2)ccn1`, for which the Potency was 9.35 µM (active). Still for that read-out and setting: the value for `Clc1ccc(CCC(Cn2ccnc2)Sc2c(Cl)cccc2Cl)cc1` (centres undefined) was 26.4 µM (active); that for `NC1=N[C@@]2(c3cc(NC(=O)c4ccc(F)cn4)ccc3F)COC[C@@H]2CS1` was 13.2 µM (active).

The nature of another experiment: Quantitative High-Throughput drug screen in 47 multiple myeloma cell lines against the NCATS MIPE library collection: UTMC2_PLB cell viability assay (AID 1919868). Further: nearly all actives have a fitted effect of over 55% in size.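 On viability (% of DMSO control): 100% = DMSO-only wells and 0% = media-only wells without cells.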 To be noted: CellTiter-Glo ATP luminescence, 48 h; viability (% of DMSO control): at 45.8 µM (top of the series). In short, it runs like this: as §1
(Cellular ATP, detected with luciferase, serves as a proxy for viable cell number.)
Take `CC(C)C(=O)Nc1ncc(-c2cc(C(F)F)nn2-c2c(Cl)cccc2Cl)s1`: the Potency was 20.9 µM (active). Turning to `Cc1nnc(C(C)C)n1C1C[C@H]2CC[C@@H](C1)N2CC[C@H](NC(=O)C1CCC(F)(F)CC1)c1ccccc1` (some centres undefined), the “viability (% of DMSO control)” value is 134% (inactive). `CCOC(=O)C1=C(N)Oc2ccc(Br)cc2C1C(C#N)C(=O)OCC` (centres undefined): the Potency is 18.7 µM (active). Take `O=C(O)[C@H]1O[C@H](Oc2cc3oc(-c4ccccc4)cc(=O)c3c(O)c2O)[C@H](O)[C@@H](O)[C@H]1O`: the “viability (% of DMSO control)” value was 169% (inactive). On to `CC(C)=CC[C@@H](O)C1=CC(=O)c2c(O)ccc(O)c2C1=O`, for which the Potency was 13.2 µM (active). On to `COc1cc(N2CCC(N3CCN(C)CC3)CC2)ccc1Nc1ncc(Cl)c(Nc2ccccc2S(=O)(=O)C(C)C)n1`, for which the “viability (% of DMSO control)” value was 5.22% (inactive). Take `CC(C)C(C)C=CC(C)C1CCC2C3=CC=C4CC(O)CCC4(C)C3CCC21C` (centres undefined): the “viability (% of DMSO control)” value was 159% (inactive).

For the compound `CO[C@H]1C=CC=C(C)C(=O)NC2=CC(=O)C(NCCN(C)C)=C(C[C@@H](C)C[C@H](OC)[C@@H](O)[C@@H](C)C=C(C)[C@@H]1OC(N)=O)C2=O`, the Potency was 0.0662 µM (active). Still for that read-out and setting: next, `Cc1ccc(C(=O)Nc2cccc(C(F)(F)F)c2)cc1Nc1nc(-c2cccnc2)nc2c1cnn2C`: 11.8 µM (active). For `CO[C@H]1C=CO[C@@]2(C)Oc3c(C)c(O)c4c(O)c(c5c(c4c3C2=O)NC2(CCN(CC(C)C)CC2)N=5)=NC(=O)C(C)=CC=C[C@H](C)[C@H](O)[C@@H](C)[C@@H](O)[C@@H](C)[C@H](OC(C)=O)[C@H]1C`, the “viability (% of DMSO control)” value is 177% (inactive).

For `CC=CC(=O)N(CC)c1ccccc1C`, the “viability (% of DMSO control)” value is 198% (inactive). `COc1cc2ncnc(Nc3ccc(F)c(Cl)c3)c2cc1OCCCN1CCOCC1`: the Potency is 17.1 µM (active).

Consider `Cc1c(O)cccc1C(=O)N[C@@H](CSc1ccccc1)[C@H](O)CN1C[C@H]2CCCC[C@@H]2C[C@@H]1C(=O)NC(C)(C)C`, for which the Potency was 23.5 µM (active). Take `O=C(CCCCCCC(=O)Nc1ccccc1)NO`: the Potency was 0.662 µM (active). Same read-out and setting: next, `Clc1ccc(C(c2ccc(Cl)cc2)n2cc[n+](CC(OCc3ccc(Cl)cc3Cl)c3ccc(Cl)cc3Cl)c2)cc1` (centres undefined): 4.69 µM (active); `O=C1C(Cl)=C(NCCN2CCOCC2)C(=O)c2ncccc21`: 8.33 µM (active); `CC(=O)Nc1ccc([C@H](C)C(=O)Nc2ncc(C(C)C)s2)cc1`: 3.72 µM (active). Regarding `CS(=O)(=O)N(Cc1ccco1)CC(O)Cn1c2ccccc2c2ccccc21` (centres undefined), the “viability (% of DMSO control)” value was 132% (inactive). Regarding `O=C1c2c(O)cc(O)cc2O[C@H](c2cc(O)c(O)c(O)c2)[C@H]1O`, the “viability (% of DMSO control)” value was 120% (inactive). Turning to `COC(=O)N[C@H](C(=O)N1CCC[C@@H]1c1ncc(-c2ccc(-c3ccc(-c4cnc([C@@H]5CCCN5C(=O)[C@@H](NC(=O)OC)C(C)C)[nH]4)cc3)cc2)[nH]1)C(C)C`, the “viability (% of DMSO control)” value was 199% (inactive). On to `Clc1ccc(CCC(Cn2ccnc2)Sc2c(Cl)cccc2Cl)cc1` (centres undefined), for which the Potency is 18.7 µM (active).
